# In all, about 320,000 compounds went through this assay and about 22,000 (6.9%) were called active. Not shown: some 27% with an inconclusive outcome. Calls come from the whole dose curve; as a rule, active = well fitted inhibition curve with a large enough effect; inconclusive = small, poorly fitted or top-dose-only effect, or another doubt; inactive = no such curve, though single readings can be large or run the other way. What follows is part of a selection rich in actives, with near analogues and random picks from the rest. Where a SMILES comes first, the peptide text is derived from it. [ ]: non-standard residue; d: D form. The star is where a group is joined. PhAc = O=C(Cc1ccccc1)*
# Experiment: Primary qHTS for delayed death inhibitors of the malarial parasite plastid, 96 hour incubation
# Conditions: P. falciparum luciferase reporter growth; series mostly up to 28.7 µM; activity change, negative = inhibition: at the top concentration
# In short: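 Compounds incubated with erythrocytes infected by luciferase-expressing P. falciparum (2% hematocrit, 0.05% parasitemia final) for 96 hours, 37 C in 5% CO2. Growth inhibition scored as decreased luciferase luminescence.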
# % is set by controls: 0 for no effect and ±100 for the full control effect; potency is the fitted concentration of half-maximal effect.
Compound,"activity change, negative = inhibition",Potency
O=C(C1=C[C@H](c2ccc(C(F)(F)F)cc2)C[C@H](OCc2ccc(CO)cc2)O1)N1CCN(Cc2ccccc2)CC1,–,13.1 µM (active)
O=C(NCCCNC(=O)c1ccccc1Cl)c1cnccn1,22.9% (inactive),–
CN(CC(=O)Nc1c(Cl)cccc1Cl)C(=O)c1ccncc1,41.8% (inactive),–
COc1ccc(N2CCN(C(=O)CCNC(=O)c3ccc(Br)cc3)CC2)cc1,-2.69% (inactive),–
Cc1ccc(CCN2CC(C(=O)NCCc3ccccc3)CC2=O)cc1 (stereo not given),68.2% (inactive),–
Cc1cccc(C(=O)N2CCCC(Nc3ccc(C(C)C)cc3)C2)n1 (stereo not given),25.2% (inactive),–
COc1ccc(C(=O)N2CCCN(C)CC2)c(OC)c1,-15.6% (inactive),–
CCOC(=O)Cc1csc(SCC(=O)Nc2ccc(C)cc2F)n1,21.7% (inactive),–
Cc1ccc(SCC(=O)NNC(=O)c2ccc(S(C)(=O)=O)cc2)cc1,48.6% (inactive),–
C[C@@]12C(=O)N(c3cccc(Br)c3)C(=O)N1[C@H](c1ccc(Cl)cc1)[C@@H]1C(=O)N(C3CCCCC3)C(=O)[C@@H]12,–,16.5 µM (active)
Cn1c(SCC(=O)N/N=C/c2ccc(O)c(O)c2)nc2ccccc21,0.417% (inactive),–
Cc1nnc(SC(C)C(=O)Nc2ccc(S(=O)(=O)NC3CCCCC3)cc2)s1 (stereo not given),-8.76% (inactive),–
Fc1ccccc1N=C1Nc2cccc3cccc1c23,5.56% (inactive),–
Cc1ccc(S(=O)(=O)N2CCN(C)CC2)cc1C(=O)NC1CCCCC1,-14.8% (inactive),–
CN1CCN(c2ccc(S(=O)(=O)N3CCOCC3)cc2NC(=O)CCc2ccccc2)CC1,-0.796% (inactive),–
COc1ccc([C@H]2CC(=O)C=C(c3ccc(OC(F)(F)F)cc3)C2)cc1OC,–,11.7 µM (active)
C=CCN1C(=O)C2(OCCCO2)c2cccc(Cl)c21,-23.1% (inactive),–
O=C(CCC1CCN(C(=O)c2cccc(Cl)c2F)CC1)Nc1ccccc1,-20.8% (inactive),–
CCOc1cc(/C=N/NC(=O)c2ccc(CSc3nncn3C)cc2)ccc1OCC(=O)N1CCOCC1,–,11.7 µM (active)
COC(=O)c1cccc(N2C(=O)C3C4C=CC(CC4)C3C2=O)c1 (stereo not given),16.2% (inactive),–
COc1ccc(N2CCN(C(=O)CNC(=O)c3ccc(C(C)(C)C)cc3)CC2)cc1,–,4.65 µM (active)
CCN(CC)Cc1c(C(=O)OC)nnn1-c1nonc1N,-0.231% (inactive),–
CC1(C)CC(=O)C(CC(=O)N2CCC(Cc3ccccc3)CC2)C(=O)C1,7.2% (inactive),–
COc1ccc(-c2nn(-c3ccccc3)cc2/C=C\C(=O)Nc2ccc(C(=O)O)cc2)cc1,23.8% (inactive),–
CC1(c2nnc(Cc3ccccc3)o2)CC(c2ccccc2F)=NO1 (stereo not given),67.6% (inactive),–

Compound,"activity change, negative = inhibition",Potency
Cn1c(=O)n(C)c2cc(C(=O)Nc3ccc(Br)cc3)ccc21,9.04% (inactive),–
COc1cccc(C(=O)OCc2cc(=O)oc3c(C)c(C)ccc23)c1OC,33.8% (inactive),–
CC(Oc1ccccc1)C(=O)Nc1c2c(nn1-c1ccccc1)CS(=O)C2 (stereo not given),-11.3% (inactive),–
NC(=O)c1ccc(CN2CCC(Cc3ccccc3)CC2)cc1,-16.8% (inactive),–
Cc1cc(C(=O)OCC(=O)N2c3ccccc3NC(=O)C2(C)C)c(C)n1-c1ccccc1,0% (inactive),–
CC(CCc1ccc(O)cc1)NCc1ccc(Cl)cc1Cl (stereo not given),22.2% (inactive),–
CCOC(=O)c1c(NC(=S)Nc2ccccc2C)sc2c1CCC2,-22.4% (inactive),–
Cc1ccc(S(=O)(=O)NCc2nc3ccccc3c(=O)n2N)cc1,19% (inactive),–
Cc1ccc(C(=O)CCC(=O)N(C)CC(=O)Nc2c(Cl)cccc2Cl)cc1,21.6% (inactive),–
CCOc1ccc(S(=O)(=O)NCCC(=O)NCC(C)(C)N2CCOCC2)cc1,20.6% (inactive),–
COc1cccc(NC(=O)c2cc(S(=O)(=O)N3CCc4ccccc43)cn2C)c1,2.69% (inactive),–
COc1ccc(C2CC(c3ccc(Cl)cc3Cl)Nc3nc(N)nn32)cc1OC (stereo not given),1.9% (inactive),–
Cc1c(Cl)c([N+](=O)[O-])nn1Cc1ccc(C(=O)N/N=C\c2cc(Cl)ccc2O)o1,–,3.7 µM (active)
COc1ccccc1C(C)NC(=O)Cc1ccsc1 (stereo not given),2.57% (inactive),–
C=CCNC(=S)N/N=C/c1ccc(C)s1,–,4.65 µM (active)
Cc1ccc(CNS(=O)(=O)c2ccc3c(c2)N(C)CCO3)cc1,-0.724% (inactive),–
Cc1cc(-c2n[nH]c(=S)n2/N=C/C(Br)=C/c2ccccc2)n[nH]1,0% (inactive),–
COc1cccc2[nH]c(C(=O)NCCc3ccccc3)cc12,30.1% (inactive),–
Cc1ccc(CNC(=O)C(=O)c2cn(CC(=O)N3CCOCC3)c3ccccc23)cc1,41.8% (inactive),–
O=C(/C=C/c1ccccc1Cl)Nc1ccc(S(=O)(=O)Nc2ncccn2)cc1,5.65% (inactive),–
CCc1ccc2c(c1)C(c1ccc([N+](=O)[O-])cc1)=NNC(c1ccccc1)=N2,12.3% (inactive),–
O=C(O)CCn1c(Cc2ccccc2)nc2ccccc21,-16.9% (inactive),–
COc1ccc(CCNC(=O)CCC(=O)NC2CCCCC2)cc1OC,-3.75% (inactive),–
CCOc1ccc(S(=O)(=O)N2CCC(C(=O)OCc3ccc(OC)cc3)CC2)cc1,-38.3% (inactive),–
CN(C(=O)CN1C(=O)NC(C)(CCc2ccccc2)C1=O)c1ccccc1 (stereo not given),38.7% (inactive),–

Compound,"activity change, negative = inhibition",Potency
O=C(COC(=O)c1ncc(Cl)c(Cl)c1Cl)NNC(=O)c1ccccc1,-2.5% (inactive),–
CC(C)OC(=O)c1sc2nc3c(cc2c1N)C(=O)CCC3,–,5.22 µM (active)
Cn1c(=O)c2c(-c3cccc(Br)c3)c(C#N)c(N)nc2n(C)c1=O,23.3% (inactive),–
CC(NS(=O)(=O)c1ccc(Br)cc1)C(=O)NCC1CCCO1 (stereo not given),-1.33% (inactive),–
CC(C)C[C@@H](NC(=O)[C@H]1CCCN1C(=O)Cc1ccccc1)C(N)=O (PhAc-[dP]-[dL]-NH2),6.07% (inactive),–
O=C(NCCN1CCOC1=O)C1CCC(=O)N(CCc2ccc(Cl)cc2)C1 (stereo not given),-21.2% (inactive),–
Cc1nc(COc2cc3oc(=O)cc(C)c3cc2Cl)cs1,16.7% (inactive),–
COc1ccc(-c2nc(CS(=O)CC(=O)NCc3ccccc3)c(C)o2)cc1OC (stereo not given),–,13.1 µM (active)
Nc1c(N(CCCO)C(=O)C2CCCC2)c(=O)[nH]c(=O)n1Cc1ccccc1,30.7% (inactive),–
O=C1c2ccccc2NC(c2ccccc2O)N1NS(=O)(=O)c1ccccc1 (stereo not given),0.813% (inactive),–
COc1ccc2c(c1)C(c1cccs1)=NNC(c1cccnc1)=N2,15.7% (inactive),–
COc1ccc(CCNC(=O)CCc2ccccc2O)cc1OC,4.65% (inactive),–
COc1ccccc1/C=C/C(=O)NC(=S)N1CCOCC1,1.93% (inactive),–
Cc1ccc(-n2ncc3c(=O)[nH]cnc32)c(C)c1,–,14.7 µM (active)
CC1=C(C(N)=O)C(c2ccc(Br)cc2)n2ncnc2N1 (stereo not given),9.45% (inactive),–
CC(=O)Nc1ccc(C(=O)CSc2nc3ccc(C)cc3[nH]2)cc1,64.2% (inactive),–
COCCCN1C(=O)C(=O)/C(=C(/O)c2ccc(S(=O)(=O)N3CCOCC3)cc2)C1c1ccc(F)cc1 (stereo not given),2.37% (inactive),–
Oc1ccc(CN2CCN(c3ncccn3)CC2)cc1,-25.8% (inactive),–
c1ccc(-c2oc3ncnc(N4CCOCC4)c3c2-c2ccccc2)cc1,-6.25% (inactive),–
COc1cccc(C(=O)N/N=C(\C)c2cccc(NC(=O)c3ccc(F)cc3)c2)c1OC,42.8% (inactive),–
CCC1CCCCN1C(=S)Nc1ccc(S(=O)(=O)Nc2ncccn2)cc1 (stereo not given),–,10.4 µM (active)
C=CCOc1ccc(/C=C/C(=O)OC(C)C(=O)Nc2ccc(NC(C)=O)cc2)cc1 (stereo not given),32.7% (inactive),–
COc1cc(OC)cc(-c2cc3nc(C4CCN(C(=O)OC(C)(C)C)CC4)cc(=O)n3[nH]2)c1,–,1.65 µM (active)
CCOC(=O)c1ccc(S(=O)(=O)N(CCO)Cc2cc3cc(OC)c(OC)cc3[nH]c2=O)cc1,-9.56% (inactive),–
CCS(=O)(=O)c1ccc(-c2cccc(NC(=O)c3ccc(Br)o3)c2)nn1,1.83% (inactive),–

Compound,"activity change, negative = inhibition",Potency
CCN1CCCC1CNC(=O)c1cc2cc(OC)c(OC)cc2[nH]1 (stereo not given),-3.37% (inactive),–
CCCc1cc(C(=O)Nc2ccc(Cl)cn2)cs1,-17.8% (inactive),–
COc1cc(NC(=O)c2cncc(-c3ccc(C#N)cc3)c2)cc(C(=O)Nc2cccc(C(F)(F)F)c2)c1,–,6.57 µM (active)
CC(=O)Nc1ccc(/C=N/Nc2ccc(C(=O)c3c(C)cc4ccccn34)cc2[N+](=O)[O-])cc1,92.7% (inactive),–
Cc1ccccc1N1CCN(Cc2nc(Cc3ccccc3F)no2)CC1,34.5% (inactive),–
CCCCc1ccc(NC(=O)NCc2cccnc2)cc1,11.3% (inactive),–
Cc1[nH]nc(-c2ccc(OCc3cnn(-c4ccccc4)c3)cc2O)c1Oc1ccc(Cl)cc1,–,13.1 µM (active)
COc1cc(C(C)=O)ccc1OC(C)C(=O)Nc1ccc(S(=O)(=O)N2CCCC2)cc1 (stereo not given),2.7% (inactive),–
Cc1ccccc1NC(=O)Cc1nc(COC(=O)c2ccc(C(F)(F)F)cc2)cs1,19.2% (inactive),–
CCN(CC)CCn1c2c(c(SCC(=O)Nc3nc4ccccc4s3)nc1=O)CCCC2,–,11.7 µM (active)
COc1ccc(C(=O)Nc2ccc3nc(N4CCCCC4)cc(C)c3c2)cc1OC,–,11.7 µM (active)
COCC(=O)N1CCc2ccc(NC(=O)c3ccccc3Cl)cc2C1,-37.8% (inactive),–
Cc1cc(N2CCN(c3ccc(F)cc3)CC2)n2ncnc2n1,33.7% (inactive),–
CC(C)[C@H](NC(=O)N1CCn2c1nc1ccccc12)C(=O)NCc1ccc2c(c1)OCO2,1.93% (inactive),–
COc1ccc(CNC(=O)COC(=O)c2ccc(C)c(S(=O)(=O)N3CCOCC3)c2)cc1OC,-27.4% (inactive),–
NC(=O)COC(=O)c1ccc2c(c1)C(=O)N(Cc1ccco1)C2=O,18.5% (inactive),–
CC(O)c1nc2ccccc2n1Cc1ccc([N+](=O)[O-])cc1 (stereo not given),–,1.85 µM (active)
CCC1S/C(=N/N=C/c2ccco2)NC1=O (stereo not given),3.41% (inactive),–
COc1cccc(-c2cc(C(=O)N3CCN(c4ccccc4OC)CC3)no2)c1,218% (inactive),–
O=C(NCCS(=O)(=O)N1CCN(c2ccccc2)CC1)c1ccco1,10.3% (inactive),–
N[C@@H](Cc1ccccc1)C(=O)N1CCOCC1,79.6% (inactive),–
O=S(=O)(c1ccccc1)c1nc(-c2ccccc2)oc1NCCCN1CCOCC1,-3.97% (inactive),–
CCOc1ccccc1C1CC(c2ccccc2)Nc2nc(N)nn21 (stereo not given),3.66% (inactive),–
CC(C)CNc1ncnc2c1cnn2Cc1ccc(Cl)cc1,–,11.7 µM (active)
COc1ccc(S(=O)(=O)N2CCC(C(=O)NCc3ccco3)CC2)cc1C,–,5.22 µM (active)
